This is a sample that favours compounds with a hit; in the whole collection about 19% have one here.
MARV entry inh: blocks Marburg virus binding to or entry into cells; AID 540276; actives 1.8% (n = 300,000); Marburg virus pseudotyped entry inhibition, cell reporter; Potency, µM (top dose mostly 37.8 µM), most hits filed as inhibitors; calls by dose curve; tested in HEK293 cells
Shiga toxin inh: inhibitors of Shiga toxin in Vero cells | inhibition, % at 38.7 µM | actives 9.2% (n = 290,000) | Vero cells, Shiga toxin protein synthesis inhibition reporter; in the data active = inhibition mostly above about 28%, no sharp cut-off; inactive = mostly below about 43%
LASV entry inh: blocks Lassa virus binding to or entry into cells. Lassa virus pseudotype entry inhibition, cell reporter. actives 1.2% (n = 300,000). Potency, µM (highest dose often 37.9 µM), actives largely listed as inhibitors; calls by dose curve; tested in HEK293 cells; also: nearly all actives have a fitted effect of over 50% in size
Pf growth 96h: P. falciparum growth inhibition at 96 hours. Potency, µM (doses to about 28.7 µM), most hits filed as inhibitors. actives 6.9% (n = 320,000). P. falciparum luciferase reporter growth, 96 h. AID 504834
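Two-generation exposure (96 h) targets delayed-death phenotype. Reporter parasites carrying integrated firefly luciferase, in red cells at 2% hematocrit and 0.05% parasitemia final, kept at 37 C, 5% CO2; luminescence loss indicates inhibition.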
Pf growth 48h: inhibits P. falciparum growth in the first generation, 48 h; P. falciparum luciferase growth in erythrocytes, 48 h; Potency, µM (doses to about 28.7 µM), usual class: inhibitors; actives 5.9% (n = 310,000); AID 504832
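Read-out is firefly luciferase luminescence from an integrated reporter in P. falciparum, so falling signal marks reduced parasite growth. Infected erythrocytes were at 2% hematocrit and 0.1% parasitemia (final) in Albumax-supplemented RPMI 1640.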
CHX counter: counter-screen hit for Shiga toxin inhibitors, cycloheximide | actives 12% (n = 300,000) | cell reporter, cycloheximide protein synthesis inhibition counterscreen | AID 2314 | max response, %; in the data active = max response mostly above about 13%, no sharp cut-off; inactive = mostly below about 14%; also: read at 38.3 µM for the half of the compounds with a filed dose
Hits are given with their value; n = inactive; u = inconclusive; x = no result given; + = active, no number; [ ] = dose if it differs, or a comment. Unless noted, calls follow the shape of the dose curve; as a rule, active = well fitted inhibition curve with a large enough effect; inconclusive = small, poorly fitted or top-dose-only effect, or another doubt; inactive = no such curve, though single readings can be large or run the other way.

SMILES	MARV entry inh	Shiga toxin inh	LASV entry inh	Pf growth 96h	Pf growth 48h	CHX counter
CCN(CC(=O)Nc1ccccc1OC)C(=O)c1cc(S(=O)(=O)N2CCCCCC2)ccc1OC	n	x	n	5.2µM	u	x
Nc1c(C(=O)Nc2nc3ccccc3s2)sc2nc(-c3cccs3)ccc12	5.8µM	n	6.5µM	n	n	n
Cc1cccc(Cl)c1NC(=S)N1CCN(c2ccc([N+](=O)[O-])cn2)CC1	u	n	n	1.65µM	1.65µM	n
O=C1NC(=O)N(c2ccc3c(c2)OCO3)C(=O)/C1=C/c1ccc(N2CCCC2)o1	n	n	n	n	u	n
Cc1cccc(OCCSc2nncn2C)c1	n	n	n	n	n	33
CCOC(=O)c1ccccc1N/C=C/C(=O)c1ccccc1	n	x	n	x	x	x
c1ccc(C[n+]2cccc(-c3ccccc3)c2)cc1	n	n	u	0.66µM	2.1µM	n
Nc1nc(N)c2cc([N+](=O)[O-])ccc2n1	n	x	n	x	x	x
CCS(=O)(=O)N1CCC2(CC1)OC(=O)C(C)=C2C(=O)NCc1cccc(Cl)c1	x	x	n	x	x	x
COc1ccc(-c2cnc(NCc3ccc(C)cc3)n2C)cc1	n	x	n	x	x	x
Cc1ccnc(NC(=O)Nc2cccc(F)c2)n1	u	79	u	n	n	28
Cc1ccccc1S(=O)(=O)Cc1ccc(C(=O)NCCN(CC(C)C)CC(C)C)o1	u	n	u	n	n[0.00184 µM]	n
Cc1ccc2c(c1)=NC(=O)/C(=C/c1c(O)[nH]c(=O)[nH]c1=O)C=2	x	n	x	n	n	n
COc1ccc(CNC(=O)CN2C(=O)NC(c3ccccc3)(c3ccccc3)C2=O)cc1	n	x	n	x	x	x
NNC(=O)Cn1nnc(-c2ccc(C(F)(F)F)cc2)n1	x	n	x	n	n	n
COc1ccc(NS(=O)(=O)c2ccc3c(c2)CCN3C(=O)CCC(=O)O)cc1OC	n	64	u	n	n[0.00184 µM]	33
COc1ccc(-c2ccc(-c3nnn(CC(C)=O)n3)cc2)cc1	n	93	n	n	n	35
Cc1ccc(C(=O)NN=Cc2ccc3c(c2)OCO3)cc1	u	x	n	x	x	x
CCOc1ccc(Nc2nc3cc(S(=O)(=O)CC)ccc3o2)cc1	n	n	n	13µM	n	n
CC(C)NC(=O)C1COc2ccccc2O1 (stereo unspecified)	x	n	x	n	n	n
COc1ccc(NC(=O)Cc2coc3cc(C)cc(C)c23)c(OC)c1	n	x	n	x	x	x
CCOC(=O)c1c(C)nc2sc(C(=O)Nc3ccc(OC)cc3)c(N)c2c1-c1ccc(OC)cc1	u	n	u	2.3µM	x	n
Cc1ccc2c(=O)cc(CSc3ccccc3)[nH]c2c1C	x	x	n	x	x	x
S=c1[nH]nc(-c2ccc3ccccc3n2)n1Cc1ccccc1	n	n	n	n	n	n
COCC1CCN(Cc2nc(-c3cccs3)no2)C1 (stereo unspecified)	n	n	n	u	n	n
SMILES	MARV entry inh	Shiga toxin inh	LASV entry inh	Pf growth 96h	Pf growth 48h	CHX counter
S=c1[nH]nc(-c2cc(-c3ccccc3)n[nH]2)n1/N=C/C(Br)=C/c1ccccc1	u	62.6	u	9.28µM	5.22µM	27.5
O=C(NC1CCN(Cc2ccccc2)CC1)c1ccccc1OCc1ccccc1	x	n	x	9.28µM	u	n
CCN(CC)c1ccc(C=C(c2nnnn2-c2ccccc2)c2nnnn2-c2ccccc2)cc1	u	n	2.51µM	n	u	n
CN1CCN(c2nc3cc(C(F)(F)F)ccc3n3cccc23)CC1	8.91µM	x	u	x	x	x
CCOC(=O)Cn1c(CN2CCN(C(c3ccccc3)c3ccccc3)CC2)nc2c1c(=O)n(C)c(=O)n2C	x	n	x	1.85µM	4.15µM	n
O=C(c1cccc(C(F)(F)F)c1)C1CCCN(C(=O)CN2CCOC2=O)C1 (stereo unspecified)	n	n	n	n	n	n
Cc1cccc(C)c1NC(=O)CSc1nnc(CCCCCNC(=O)OC(C)(C)C)o1	n	n	n	n[5.75 µM]	u	n
COC(=O)/C=C/c1ccc2c(c1)OCO2	n	83	n	n	u	22
c1coc(-c2nc3ccccn3c2Nc2ccc3c(c2)OCCO3)c1	u	x	n	x	x	x
Cc1c(C#N)c2ncnc(-c3ccccc3)c2n1-c1ccccc1	n	n	n	n	n	n
CCCCC1=CC2=C(c3ccco3)C(=O)C(C)(OC(=O)c3ccc(OC)cc3)C(=O)C2=CN1CCCN(CC)CC (stereo unspecified)	n	n	u	15µM	u	n
Cc1ccc(C)c(N2CCN(C(=S)Nc3ccc4nc(N5CCOCC5)cc(C)c4c3)CC2)c1	u	n	n	n	u	n
Oc1ccc2ccccc2c1C=Nc1ccc(Cl)cn1	n	n	n	13µM	n	n
Cc1ccc(-n2nnnc2SCC(=O)c2cc(C)n(-c3cc(C)on3)c2C)c(C)c1	n	n	1.46µM	n	u	n
Cc1occc1C(=O)N/N=C/C1=C(N2CCOCC2)C(=C\c2ccc(Cl)cc2Cl)/CC1	n	+	n	n	n	16
Cc1cc2oc(=O)cc(COC(=O)c3n[nH]c4ccccc34)c2cc1C	u	n	n	x	n	n
Cc1ccnc(SCc2cn3c(C)cc(C)nc3n2)n1	x	n	x	u	n	n
COc1ccc(OCC(O)Cn2c(=N)n(Cc3ccccc3)c3ccccc32)cc1 (stereo unspecified)	4.1µM	n	u	u	u	n
CC(=O)Cn1nnc(-c2ccc(C(F)(F)F)cc2)n1	x	61	x	n	n	27
O=C(NC1CC1)c1cc2cc3ccccc3nc2s1	u	99	n	13µM	n	41
S=C(NC12CC3CC(CC(C3)C1)C2)N1CCCC1	n	n	n	n	n	n
COc1ccccc1C(=O)COC(=O)/C=C/c1ccccc1	n	100	n	n	n	53
Cc1cc(=O)[nH]c(N/N=C/c2ccc(-c3ccc([N+](=O)[O-])cc3)o2)n1	n	n	n	n	n	12
O=C(NCCCCNC(=O)c1ccc(F)cc1)c1ccc(F)cc1	x	n	x	2.62µM	n	n
CSc1nc(-c2ccc(Cl)cc2)nn1C(=O)c1ccccc1	n	112	n	1.3µM	n	24
SMILES	MARV entry inh	Shiga toxin inh	LASV entry inh	Pf growth 96h	Pf growth 48h	CHX counter
O=C(NC1CC1)C1=C[C@H](C2CCCCC2)C[C@H](OCCCCO)O1	x	n	x	n	n	n
Cc1ccc2c(c1)C(=NC1CCCCC1)c1cc3ccccc3nc1-2	u	41	n	n	n	51
Cn1c(SCc2ccc(Br)cc2)nc2ccccc2c1=O	n	n	n	u	n	n
Cc1nn(-c2ccccc2)c2sc(C(=O)Nc3ccc(Br)cc3)cc12	n	x	n	x	x	x
C=CCOC(=O)C1=C(C)NC(C)=C(C(=O)OCC=C)C1c1cn(-c2ccccc2)nc1-c1ccco1	u	n	n	3.7µM	u	n
COCCCNc1oc(/C=C/c2ccccc2)nc1C#N	u	74	u	n	n	35
COc1ccc(OC)c(NC(=O)C(=O)NNC(=O)COc2ccc(Br)cc2C)c1	x	n	x	n	n	n
COc1ccc(OC)c(N(CC(=O)NCCSCc2ccco2)S(=O)(=O)c2ccccc2)c1	n	n	u	u	u	n
CCn1nc(C)c(/C=N/NC(=O)c2c[nH]c3ccccc23)c1C	n	40	u	n	n	50
CNCCC(Oc1ccccc1C)c1ccccc1 (stereo unspecified)	14.1µM	x	u	u	u	x
Cc1cccc(C(=O)NNC(=O)Nc2ccccc2)c1	n	n	n	n	n	n

Source: PubChem (National Center for Advancing Translational Sciences (NCATS))
